According to PubChem BioAssay (NCI):
The panel holds about 79,000 compounds, 15% with a hit somewhere; the sample as a whole holds those more often. Active and inactive are the calls of the source. No stated cut-off is given here; in the data, active means growth inhibition above about 70%; inactive means the rest.

Key:
[1] = NCI Yeast Anticancer Drug Screen. Data for the rad52 strain (AID 147);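 further: 0% = growth of vehicle-treated control cultures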; settings: S. cerevisiae rad52 mutant growth inhibition, hits give high values
In short: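 Screen used a yeast mutant impaired in DNA repair. After compound exposure, growth was measured. Values reflect inhibition compared with vehicle-treated cells.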

[2] = NCI Yeast Anticancer Drug Screen. Data for the wt1 strain (AID 149);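 further: 0% = growth of vehicle-treated wt1 cultures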; settings: S. cerevisiae wt1 strain (SPY 50644) growth inhibition, hits give high values
In short: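 The wt1 strain was treated with compounds, and growth was compared with vehicle-treated cultures to give inhibition.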

[3] = NCI Yeast Anticancer Drug Screen. Data for the rad50EPP+ strain (AID 151);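 further: 0% = growth of vehicle-treated control cultures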; settings: S. cerevisiae rad50 mutant strain, hits give high values
In short: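 Exposing the rad50EPP+ strain to each compound, growth was compared with vehicle-only cultures to give inhibition.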

[4] = NCI Yeast Anticancer Drug Screen. Data for the rad50 strain (AID 155);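 further: 0% = growth of vehicle-only cultures of the same strain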; settings: S. cerevisiae rad50 strain growth inhibition, hits give high values
In short: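 Cells are treated with compound, grown, and their growth is then scored against vehicle-only cultures of the same repair-deficient yeast strain.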

[5] = NCI Yeast Anticancer Drug Screen. Data for the mec2-1 strain (AID 157); settings: S. cerevisiae mec2-1 strain, hits give high values
In short: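 Readout is yeast growth inhibition, normalised to vehicle-treated controls, in the mec2-1 strain exposed to compound.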

[6] = NCI Yeast Anticancer Drug Screen. Data for the rad14 strain (AID 159);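 further: 0% = growth of vehicle-treated control cultures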; settings: S. cerevisiae rad14 strain growth inhibition, hits give high values
In short: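 Readout: yeast growth inhibition, referenced to vehicle-only cultures. Strain bears a defined alteration in DNA damage repair.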

[7] = NCI Yeast Anticancer Drug Screen. Data for the sgs1 mgt1 strain (AID 161);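 further: 0% = growth of cultures given vehicle only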; settings: S. cerevisiae sgs1 mgt1 strain, hits give high values
In short: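 Percent growth inhibition was derived by comparing compound-exposed mutant yeast with vehicle-exposed cultures. The strain carries alterations in DNA damage repair.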

[8] = NCI Yeast Anticancer Drug Screen. Data for the CLN2oe strain (AID 163);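 further: 0% = growth of vehicle-only control cultures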; settings: S. cerevisiae CLN2oe strain, hits give high values
In short: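 Values reflect how much compound exposure reduced yeast growth, referenced to vehicle-exposed cells. Assay organism is a strain with a defined genetic change affecting cell-cycle control.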

[9] = NCI Yeast Anticancer Drug Screen. Data for the cln2 rad14 strain (AID 165);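 further: 0% = growth equal to vehicle treated cultures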; settings: S. cerevisiae cln2 rad14 strain, hits give high values
In short: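 Relative to vehicle controls, growth inhibition of compound-treated cln2 rad14 yeast was recorded.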

[10] = NCI Yeast Anticancer Drug Screen. Data for the bub3 strain (AID 167); settings: S. cerevisiae bub3 mutant strain, hits give high values
In short: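 Part of a panel of yeast mutants defective in DNA damage repair or cell cycle regulation. Each strain is grown with compound, and inhibition is calculated relative to solvent-treated cultures.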

[11] = NCI Yeast Anticancer Drug Screen. Data for the wt2 strain (AID 169);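 further: 0% = growth of vehicle-treated yeast cultures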; settings: S. cerevisiae wt2 strain growth inhibition, hits give high values
In short: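 Values express reduction in yeast growth under compound treatment, referenced to vehicle-treated cells.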

[12] = NCI Yeast Anticancer Drug Screen. Data for the mlh1 strain (AID 171);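 further: 0% = growth of vehicle-treated control cultures of the same strain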; settings: S. cerevisiae mlh1 strain growth inhibition, hits give high values
In short: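 Steps: expose the defined-mutant yeast strain to compound; expose a parallel culture to vehicle; measure growth; express compound effect as inhibition relative to the vehicle culture.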

[13] = NCI Yeast Anticancer Drug Screen. Data for the sgs1 strain (AID 173);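 further: 0% = growth of vehicle-only control cultures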; settings: S. cerevisiae sgs1 mutant, hits give high values
In short: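 Treat defined-mutant yeast with compound; measure growth; calculate inhibition relative to vehicle-treated cells.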

[14] = NCI Yeast Anticancer Drug Screen. Data for the rad18 strain (AID 177); settings: S. cerevisiae rad18 mutant growth inhibition, hits give high values
In short: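 A genetically defined yeast mutant impaired in DNA damage repair was treated with test compounds, then its growth was measured against cultures receiving vehicle alone.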

[15] = NCI Yeast Anticancer Drug Screen. Data for the mlh1 rad18 strain (AID 175); settings: S. cerevisiae mlh1 rad18 strain growth inhibition, hits give high values
In short: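 Test agents were incubated with a yeast strain of defined genotype (DNA damage repair defect). Inhibition of growth was derived by comparison with vehicle-exposed cultures.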

[16] = at 5.0 µM (retest, dose inferred, filed as 0.5)
[17] = at 50.0 µM (retest, dose inferred, filed as 5.0)

Measured: growth inhibition

CC(=O)C1(O)Cc2c(O)c3c(c(O)c2C(OC2CC(N)C(O)C(C)O2)C1)C(=O)c1ccccc1C3=O (stereo not drawn)
inactive: [2]; at 1.2 µM 25% | [2]; at 3.7 µM 31% | [3]; at 1.2 µM 55% | [4]; [16] 24% | [5]; at 1.2 µM 15% | [5]; at 3.7 µM 50% | [5]; [16] -32% | [5]; [17] 47% | [6]; at 1.2 µM -4% | [6]; at 3.7 µM 33% | [7]; [16] -25% | [7]; [17] 65% | [8]; at 1.2 µM -1% | [8]; at 3.7 µM 46% | [9]; [16] -15% | [9]; [17] 41% | [10]; at 1.2 µM -7% | [10]; at 3.7 µM 8% | [10]; [16] -42% | [10]; [17] 16% | [11]; at 1.2 µM 2% | [11]; at 3.7 µM 27% | [12]; at 1.2 µM 1% | [12]; at 3.7 µM 22% | [13]; at 1.2 µM -14% | [13]; at 3.7 µM 60% | [14]; at 1.2 µM 1% | [14]; at 3.7 µM 60%
active: [1]; at 1.2 µM 82% | [1]; at 3.7 µM 92% | [1]; at 11.0 µM 95% | [1]; at 33.0 µM 96% | [1]; at 100.0 µM 97% | [2]; at 11.0 µM 88% | [2]; at 33.0 µM 96% | [2]; at 100.0 µM 98% | [3]; at 3.7 µM 92% | [3]; at 11.0 µM 97% | [3]; at 33.0 µM 98% | [3]; at 100.0 µM 98% | [4]; at 1.2 µM 86% | [4]; at 3.7 µM 92% | [4]; at 11.0 µM 94% | [4]; at 33.0 µM 97% | [4]; [17] 85% | [4]; at 50.0 µM 89.4% | [4]; at 100.0 µM 98% | [5]; at 11.0 µM 90% | [5]; at 33.0 µM 95% | [5]; at 50.0 µM 92.9% | [5]; at 100.0 µM 98% | [6]; at 11.0 µM 89% | [6]; at 33.0 µM 96% | [6]; at 100.0 µM 97% | [7]; at 50.0 µM 91% | [8]; at 11.0 µM 93% | [8]; at 33.0 µM 98% | [8]; at 100.0 µM 99% | [9]; at 50.0 µM 87.9% | [10]; at 11.0 µM 91% | [10]; at 33.0 µM 97% | [10]; at 50.0 µM 90.2% | [10]; at 100.0 µM 98% | [11]; at 11.0 µM 93% | [11]; at 33.0 µM 98% | [11]; at 100.0 µM 99% | [12]; at 11.0 µM 90% | [12]; at 33.0 µM 96% | [12]; at 100.0 µM 98% | [13]; at 11.0 µM 93% | [13]; at 33.0 µM 97% | [13]; at 100.0 µM 98% | [14]; at 11.0 µM 94% | [14]; at 33.0 µM 96% | [14]; at 100.0 µM 98%

Cc1ccc(S(=O)(=O)Nc2ccc3c(c2)C(O)c2ccccc2-3)cc1 (stereo not drawn)
active: [1]; at 33.0 µM 71% | [4]; at 50.0 µM 74.5% | [7]; at 50.0 µM 89.5% | [9]; at 50.0 µM 79.4% | [10]; at 50.0 µM 83.3% | [11]; at 33.0 µM 75% | [12]; at 33.0 µM 80% | [13]; at 33.0 µM 86% | [15]; at 50.0 µM 91% | [14]; at 33.0 µM 73%
inactive: [1]; at 1.2 µM -2% | [1]; at 3.7 µM -1% | [1]; at 11.0 µM 9% | [1]; at 100.0 µM 59% | [2]; at 1.2 µM -3% | [2]; at 3.7 µM -7% | [2]; at 11.0 µM -7% | [2]; at 33.0 µM 22% | [2]; at 100.0 µM 27% | [3]; at 1.2 µM 4% | [3]; at 3.7 µM 10% | [3]; at 11.0 µM 31% | [3]; at 33.0 µM 38% | [3]; at 100.0 µM 22% | [4]; at 1.2 µM -2% | [4]; at 3.7 µM -3% | [4]; [16] -4% | [4]; at 11.0 µM 6% | [4]; at 33.0 µM 48% | [4]; [17] 10% | [4]; at 100.0 µM 42% | [5]; at 1.2 µM -5% | [5]; at 3.7 µM -3% | [5]; [16] -9% | [5]; at 11.0 µM -5% | [5]; at 33.0 µM 21% | [5]; [17] 7% | [5]; at 50.0 µM 23.1% | [5]; at 100.0 µM 33% | [6]; at 1.2 µM -2% | [6]; at 3.7 µM -3% | [6]; at 11.0 µM 4% | [6]; at 33.0 µM 38% | [6]; at 100.0 µM 23% | [7]; [16] 0% | [7]; [17] 5% | [8]; at 1.2 µM -7% | [8]; at 3.7 µM -10% | [8]; at 11.0 µM -9% | [8]; at 33.0 µM 30% | [8]; at 100.0 µM 30% | [9]; [16] -19% | [9]; [17] 23% | [10]; at 1.2 µM 0% | [10]; at 3.7 µM 0% | [10]; [16] -3% | [10]; at 11.0 µM 2% | [10]; at 33.0 µM 20% | [10]; [17] 12% | [10]; at 100.0 µM 23% | [11]; at 1.2 µM -6% | [11]; at 3.7 µM -7% | [11]; at 11.0 µM -2% | [11]; at 100.0 µM 43% | [12]; at 1.2 µM -8% | [12]; at 3.7 µM -6% | [12]; at 11.0 µM 2% | [12]; at 100.0 µM 33% | [13]; at 1.2 µM -1% | [13]; at 3.7 µM -1% | [13]; at 11.0 µM 26% | [13]; at 100.0 µM 57% | [15]; [16] -6% | [15]; [17] 40% | [14]; at 1.2 µM -3% | [14]; at 3.7 µM -4% | [14]; at 11.0 µM -4% | [14]; at 100.0 µM 51%

CC(C)(O)c1ccccc1C(c1ccccc1)c1ccccc1
inactive: [1]; at 1.2 µM 0% | [1]; at 3.7 µM -3% | [1]; at 11.0 µM 9% | [1]; at 33.0 µM 3% | [1]; at 100.0 µM 8% | [2]; at 1.2 µM 0% | [2]; at 3.7 µM -1% | [2]; at 11.0 µM 5% | [2]; at 33.0 µM -3% | [2]; at 100.0 µM 4% | [3]; at 1.2 µM -5% | [3]; at 3.7 µM -4% | [3]; at 11.0 µM 5% | [3]; at 33.0 µM -1% | [3]; at 100.0 µM 4% | [4]; at 1.2 µM -2% | [4]; at 3.7 µM 3% | [4]; [16] 53% | [4]; at 11.0 µM 4% | [4]; at 33.0 µM 6% | [4]; at 50.0 µM 18.6% | [4]; at 100.0 µM 7% | [5]; at 1.2 µM -2% | [5]; at 3.7 µM 0% | [5]; [16] -5% | [5]; at 11.0 µM -2% | [5]; at 33.0 µM 1% | [5]; [17] 42% | [5]; at 50.0 µM 9.35% | [5]; at 100.0 µM 5% | [6]; at 1.2 µM 0% | [6]; at 3.7 µM 0% | [6]; at 11.0 µM 0% | [6]; at 33.0 µM 3% | [6]; at 100.0 µM 10% | [7]; [16] 25% | [7]; at 50.0 µM 17% | [8]; at 1.2 µM 1% | [8]; at 3.7 µM -1% | [8]; at 11.0 µM 3% | [8]; at 33.0 µM 9% | [8]; at 100.0 µM 17% | [9]; [16] 17% | [9]; at 50.0 µM -1% | [10]; at 1.2 µM -2% | [10]; at 3.7 µM -2% | [10]; [16] 29% | [10]; at 11.0 µM -4% | [10]; at 33.0 µM -2% | [10]; at 50.0 µM 7.9% | [10]; at 100.0 µM 4% | [11]; at 1.2 µM -9% | [11]; at 3.7 µM -10% | [11]; at 11.0 µM -12% | [11]; at 33.0 µM -10% | [11]; at 100.0 µM -17%
active: [4]; [17] 85% | [7]; [17] 88% | [9]; [17] 80% | [10]; [17] 86%
